Reference: PubChem BioAssay (EPA / NIEHS)
Activity calls are given as the source filed them. How the source made its calls: active means hit-call score of the fitted dose curve at least 0.9, where 1 is the maximum; inactive means score below 0.9.

How the values were obtained:
Conditions in all cases: mRNA level, 48 h; actives raise or lower the signal
[1] = read-out: matrix metalloproteinase-10 (MMP10), MMP10 (gene 4319); assay: LTEA_HepaRG_MMP10: Life Technologies and Expression Analysis (LTEA) Assay for matrix metalloproteinase-10 (MMP10) using HepaRG (AID 2283517)
Outline: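 Transcript levels come from Fluidigm qRT-PCR normalized to three housekeeping genes, with curves fitted bidirectionally against 0.5% DMSO. Human HepaRG cells were dosed for 48 hours at concentrations up to 100 uM.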

MYC, MYC (gene 4609) = assay: LTEA_HepaRG_MYC: Life Technologies and Expression Analysis (LTEA) Assay for MYC using HepaRG (AID 2283518)
Outline: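 Differentiated human HepaRG cells, plated 48 h then switched to serum-free induction medium, were exposed in duplicate for 48 h to 8-point half-log series up to 100 uM in 0.5% DMSO. MYC mRNA measured by qRT-PCR, normalized to ACTB/GAPDH/POLR2A.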

[2] = read-out: matrix metalloproteinase-3 (MMP3), MMP3 (gene 4314); assay: LTEA_HepaRG_MMP3: Life Technologies and Expression Analysis (LTEA) Assay for matrix metalloproteinase-3 (MMP3) using HepaRG (AID 2283519)
Outline: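 qRT-PCR read-out of MMP3 mRNA (normalised to three housekeeping genes) in HepaRG liver cells after 48 h chemical exposure; 8-point half-log series, top 100 uM, 0.5% DMSO vehicle. Bidirectional curve fitting against DMSO baseline.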

[3] = read-out: Paternally Expressed 10 (PEG10), PEG10 (gene 23089); assay: LTEA_HepaRG_PEG10: Life Technologies and Expression Analysis (LTEA) Assay for Paternally Expressed 10 (PEG10) using HepaRG (AID 2283520);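 on AC50: PEG10 transcript by qRT-PCR normalised to ACTB GAPDH and POLR2A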
Outline: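 After 48 h exposure of differentiated HepaRG cells (0.5% DMSO vehicle, eight concentrations up to 100 uM, duplicates), PEG10 mRNA was measured by TaqMan qRT-PCR. Values were normalised to endogenous control genes and analysed bidirectionally against vehicle.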

[4] = read-out: Protein phosphatase 2A (PPP2R4), PTPA (gene 5524); assay: LTEA_HepaRG_PPP2R4: Life Technologies and Expression Analysis (LTEA) Assay for Protein phosphatase 2A (PPP2R4) using HepaRG (AID 2283522)
Outline: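 Using HepaRG cultures maintained in 0.5% DMSO, chemicals are tested 48 h at up to 100 uM in duplicate. Induction or suppression of PPP2R4 mRNA, measured by qRT-PCR, is fitted bidirectionally against the vehicle baseline.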

[5] = read-out: Phosphatase and tensin (PTEN), PTEN (gene 5728); assay: LTEA_HepaRG_PTEN: Life Technologies and Expression Analysis (LTEA) Assay for Phosphatase and tensin (PTEN) using HepaRG (AID 2283523)
Outline: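 HepaRG, 48 h exposure, 8-pt half-log series from 100 uM top, 0.5% DMSO vehicle, duplicates. Readout: Fluidigm qRT-PCR of PTEN transcript; housekeeping normalization (ACTB, GAPDH, POLR2A). Gain or loss fitted relative to DMSO baseline.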

[6] = read-out: Pyruvate Dehydrogenase Kinase 4 (PDK4), PDK4 (gene 5166); assay: LTEA_HepaRG_PDK4: Life Technologies and Expression Analysis (LTEA) Assay for Pyruvate Dehydrogenase Kinase 4 (PDK4) using HepaRG (AID 2283525)
Outline: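 HepaRG (human liver line), 48 h chemical exposure, 8-pt half-log CRC top 100 uM, 0.5% DMSO vehicle, duplicates. Readout: TaqMan qRT-PCR of PDK4 mRNA, housekeeping-normalized; gain/loss fit relative to DMSO baseline.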

[7] = read-out: NAD(P)H dehydrogenase [quinone] 1 (NQO1), NQO1 (gene 1728); assay: LTEA_HepaRG_NQO1: Life Technologies and Expression Analysis (LTEA) Assay for NAD(P)H dehydrogenase [quinone] 1 (NQO1) using HepaRG (AID 2283526)
Outline: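 In this assay, gene expression is read by qRT-PCR after 48 h exposure of HepaRG cells to eight concentrations (max 100 uM, half-log) in 0.5% DMSO. Each chemical runs in duplicate, and activity is scored relative to vehicle.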

[8] = read-out: Nuclear factor erythroid 2-related factor 2 (Homo sapiens) (UniProt Q16236); assay: LTEA_HepaRG_NFE2L2: Life Technologies and Expression Analysis (LTEA) Assay for Nuclear factor erythroid 2-related factor 2 (NFE2L2) Transcription Factor using HepaRG (AID 2283527)
Outline: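 HepaRG, 48 h dosing, 8-pt half-log series from 100 uM in 0.5% DMSO, duplicates. Read-out: NFE2L2 mRNA by qRT-PCR (ACTB/GAPDH/POLR2A normalization). Bidirectional curve fit vs DMSO baseline.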

[9] = read-out: succinate dehydrogenase complex iron sulfur subunit B (SDHB), SDHB (gene 6390); assay: LTEA_HepaRG_SDHB: Life Technologies and Expression Analysis (LTEA) Assay for succinate dehydrogenase complex iron sulfur subunit B (SDHB) using HepaRG (AID 2283528)
Outline: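 HepaRG cells (~100,000/well, plated 48 h) exposed in duplicate for 48 h in serum-free induction medium to 8-point half-log series from 100 uM in 0.5% DMSO; mRNA by qRT-PCR normalised to ACTB, GAPDH, POLR2A; bidirectional fit versus DMSO.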

[10] = read-out: Signal transducer and activator of transcription 3 (Homo sapiens) (UniProt P40763); assay: LTEA_HepaRG_STAT3: Life Technologies and Expression Analysis (LTEA) Assay for Signal transducer and activator of transcription (STAT3) using HepaRG (AID 2283529)
Outline: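 HepaRG, 48 h exposure, 8-pt half-log series (top 100 uM), 0.5% DMSO vehicle, duplicates. Readout: STAT3 transcript by Fluidigm qRT-PCR, housekeeping-normalized; bidirectional fit vs DMSO baseline.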

[11] = read-out: solute carrier (SLCO1B1), SLCO1B1 (gene 10599); assay: LTEA_HepaRG_SLCO1B1: Life Technologies and Expression Analysis (LTEA) Assay for solute carrier (SLCO1B1) using HepaRG (AID 2283530)
Outline: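 Differentiated human HepaRG cells, plated 48 h, switched to serum-free induction medium and exposed in duplicate for 48 h to 8 half-log concentrations (top 100 uM) in 0.5% DMSO. SLCO1B1 mRNA by TaqMan qRT-PCR, normalized to ACTB/GAPDH/POLR2A.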

[12] = read-out: sulfotransferase 2A1 (SULT2A1), SULT2A1 (gene 6822); assay: LTEA_HepaRG_SULT2A1: Life Technologies and Expression Analysis (LTEA) Assay for sulfotransferase 2A1 (SULT2A1) using HepaRG (AID 2283531)
Outline: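 Differentiated human HepaRG cells in serum-free induction medium were exposed for 48 h to eight half-log concentrations (top 100 uM, 0.5% DMSO). SULT2A1 mRNA was measured by qRT-PCR, normalized to ACTB, GAPDH and POLR2A, and fitted bidirectionally against DMSO.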

[13] = read-out: Transforming Growth Factor (TGFA), TGFA (gene 7039); assay: LTEA_HepaRG_TGFA: Life Technologies and Expression Analysis (LTEA) Assay for Transforming Growth Factor (TGFA) using HepaRG (AID 2283532)
Outline: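 qRT-PCR read-out of TGFA transcript, normalized to three housekeeping genes, fitted bidirectionally against 0.5% DMSO baseline. Human HepaRG cultures received chemicals for 48 h at eight half-log concentrations, top 100 uM.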

TIMP1, TIMP1 (gene 7076) = assay: LTEA_HepaRG_TIMP1: Life Technologies and Expression Analysis (LTEA) Assay for TIMP1 using HepaRG (AID 2283534);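 on outcome: TaqMan qRT-PCR signal normalized to ACTB GAPDH and POLR2A housekeeping genes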
Outline: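 Differentiated human HepaRG cells in serum-free induction medium were exposed 48 h to chemicals (8 half-log concentrations, top 100 uM, 0.5% DMSO). TIMP1 mRNA was quantified by TaqMan qRT-PCR, normalized to ACTB/GAPDH/POLR2A; bidirectional fit versus DMSO.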

[14] = read-out: Tumor necrosis factor receptor 1 (TNFRSF1A), TNFRSF1A (gene 7132); assay: LTEA_HepaRG_TNFRSF1A: Life Technologies and Expression Analysis (LTEA) Assay for Tumor necrosis factor receptor 1 (TNFRSF1A) using HepaRG (AID 2283535)
Outline: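 Differentiated human HepaRG cells were exposed in duplicate for 48 h in serum-free induction medium to eight concentrations (top 100 uM, half-log steps, 0.5% DMSO). TNFRSF1A mRNA was quantified by qRT-PCR, normalized to ACTB, GAPDH and POLR2A, then fitted bidirectionally against DMSO.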

[15] = read-out: Nuclear factor NF-kappa-B p105 subunit (Homo sapiens) (UniProt P19838); assay: LTEA_HepaRG_NFKB1: Life Technologies and Expression Analysis (LTEA) Assay for Nuclear Factor Kappa B Subunit 1 (NFKB1) using HepaRG (AID 2283521);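 on outcome: TaqMan qRT-PCR transcript normalised to ACTB GAPDH and POLR2A housekeeping genes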
Outline: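 Differentiated human HepaRG cells in serum-free induction medium with 0.5% DMSO were exposed for 48 h to eight half-log concentrations, top 100 uM, in duplicate. NFKB1 mRNA measured by Fluidigm TaqMan qRT-PCR, normalised to ACTB, GAPDH and POLR2A; bidirectional fit versus DMSO.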

[16] = read-out: solute carrier (SLC22A1), SLC22A1 (gene 6580); assay: LTEA_HepaRG_SLC22A1: Life Technologies and Expression Analysis (LTEA) Assay for solute carrier (SLC22A1) using HepaRG (AID 2283524)
Outline: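 qRT-PCR readout (TaqMan, Fluidigm arrays) of SLC22A1 transcript, normalized to three housekeeping genes; bidirectional curve fit relative to 0.5% DMSO vehicle. Differentiated human HepaRG cells, 48 h chemical exposure, top concentration 100 uM, half-log steps, eight points.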

[17] = read-out: Transforming Growth Factor (TGFB1), TGFB1 (gene 7040); assay: LTEA_HepaRG_TGFB1: Life Technologies and Expression Analysis (LTEA) Assay for Transforming Growth Factor (TGFB1) Transporter using HepaRG (AID 2283533)
Outline: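 Differentiated human HepaRG cells in serum-free induction medium were exposed in duplicate for 48 h to eight concentrations (top 100 uM, half-log steps, 0.5% DMSO). TGFB1 mRNA was quantified by qRT-PCR, normalized to ACTB, GAPDH, POLR2A, and fitted bidirectionally against DMSO.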

Sequence of Signal transducer and activator of transcription 3 (Homo sapiens) (P40763 whole entry, looked up): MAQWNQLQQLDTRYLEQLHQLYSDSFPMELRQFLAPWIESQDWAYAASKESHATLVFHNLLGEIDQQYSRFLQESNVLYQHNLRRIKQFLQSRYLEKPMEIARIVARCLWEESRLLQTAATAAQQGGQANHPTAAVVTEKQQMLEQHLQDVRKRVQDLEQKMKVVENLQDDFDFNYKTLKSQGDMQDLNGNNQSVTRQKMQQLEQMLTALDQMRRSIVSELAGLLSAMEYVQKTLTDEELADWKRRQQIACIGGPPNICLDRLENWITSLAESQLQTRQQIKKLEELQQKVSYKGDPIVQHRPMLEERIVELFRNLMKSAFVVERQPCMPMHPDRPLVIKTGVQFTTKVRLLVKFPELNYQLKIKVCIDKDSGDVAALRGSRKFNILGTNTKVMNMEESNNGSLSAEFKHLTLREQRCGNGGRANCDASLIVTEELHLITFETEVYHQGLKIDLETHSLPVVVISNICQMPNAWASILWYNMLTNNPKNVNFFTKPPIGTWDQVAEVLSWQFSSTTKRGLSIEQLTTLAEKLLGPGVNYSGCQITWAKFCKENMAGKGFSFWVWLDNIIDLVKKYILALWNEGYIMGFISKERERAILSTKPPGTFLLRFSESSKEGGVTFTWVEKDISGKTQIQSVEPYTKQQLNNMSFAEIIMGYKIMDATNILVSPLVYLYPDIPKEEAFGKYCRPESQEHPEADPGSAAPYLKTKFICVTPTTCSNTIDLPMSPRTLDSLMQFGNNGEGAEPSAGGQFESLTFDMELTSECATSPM
Sequence of Nuclear factor NF-kappa-B p105 subunit (Homo sapiens) (P19838 whole entry, looked up): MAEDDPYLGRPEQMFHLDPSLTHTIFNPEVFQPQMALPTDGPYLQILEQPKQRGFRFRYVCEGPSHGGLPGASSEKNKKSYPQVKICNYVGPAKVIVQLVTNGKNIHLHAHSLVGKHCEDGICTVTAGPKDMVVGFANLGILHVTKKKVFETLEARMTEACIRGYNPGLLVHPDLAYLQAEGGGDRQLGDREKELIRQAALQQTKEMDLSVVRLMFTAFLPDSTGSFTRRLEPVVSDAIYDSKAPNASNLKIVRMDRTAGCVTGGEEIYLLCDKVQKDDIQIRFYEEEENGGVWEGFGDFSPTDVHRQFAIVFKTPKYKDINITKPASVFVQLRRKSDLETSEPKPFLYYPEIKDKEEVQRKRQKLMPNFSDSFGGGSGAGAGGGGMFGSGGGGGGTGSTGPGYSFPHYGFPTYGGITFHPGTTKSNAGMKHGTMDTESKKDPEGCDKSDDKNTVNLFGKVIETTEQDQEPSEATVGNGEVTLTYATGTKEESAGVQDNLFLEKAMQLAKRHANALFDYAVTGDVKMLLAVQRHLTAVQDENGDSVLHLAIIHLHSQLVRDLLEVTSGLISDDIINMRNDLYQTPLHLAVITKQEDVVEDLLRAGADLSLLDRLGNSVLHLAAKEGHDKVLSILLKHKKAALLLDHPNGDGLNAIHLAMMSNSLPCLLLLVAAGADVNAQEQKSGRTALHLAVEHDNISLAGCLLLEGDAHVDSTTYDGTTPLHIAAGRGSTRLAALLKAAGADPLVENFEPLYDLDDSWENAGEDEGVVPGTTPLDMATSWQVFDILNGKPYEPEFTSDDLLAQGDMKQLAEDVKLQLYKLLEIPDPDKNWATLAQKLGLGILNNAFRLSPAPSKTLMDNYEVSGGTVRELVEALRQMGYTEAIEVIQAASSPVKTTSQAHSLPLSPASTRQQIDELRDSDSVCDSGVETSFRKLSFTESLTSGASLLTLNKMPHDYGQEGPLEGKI
Sequence of Nuclear factor erythroid 2-related factor 2 (Homo sapiens) (Q16236 whole entry, looked up): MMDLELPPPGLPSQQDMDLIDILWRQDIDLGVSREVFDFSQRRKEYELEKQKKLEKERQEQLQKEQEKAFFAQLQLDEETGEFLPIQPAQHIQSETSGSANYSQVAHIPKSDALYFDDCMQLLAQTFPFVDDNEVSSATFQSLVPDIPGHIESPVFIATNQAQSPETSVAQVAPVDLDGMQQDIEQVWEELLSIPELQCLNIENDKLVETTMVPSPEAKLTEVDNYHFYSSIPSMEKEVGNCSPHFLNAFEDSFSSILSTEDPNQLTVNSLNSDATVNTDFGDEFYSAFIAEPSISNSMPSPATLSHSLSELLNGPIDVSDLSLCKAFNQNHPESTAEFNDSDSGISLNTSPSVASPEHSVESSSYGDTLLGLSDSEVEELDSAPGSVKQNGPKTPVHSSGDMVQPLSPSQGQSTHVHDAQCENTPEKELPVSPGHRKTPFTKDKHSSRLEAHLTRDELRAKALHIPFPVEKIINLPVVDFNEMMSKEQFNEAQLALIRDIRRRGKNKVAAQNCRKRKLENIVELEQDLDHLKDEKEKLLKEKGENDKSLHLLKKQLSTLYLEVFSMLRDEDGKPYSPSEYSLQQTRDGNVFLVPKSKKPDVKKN

## CCc1cc(C2=C(C(=O)O)N(c3ccccc3C(F)(F)F)S(=O)(=O)c3ccccc32)cc2c1OCO2
[1]
  outcome: inactive
MYC, MYC (gene 4609)
  AC50: 56.7 µM (active)
[2]
  AC50: 50 µM (active)
[3]
  AC50: 28.5 µM (active)
[4]
  outcome: inactive
[5]
  outcome: inactive
[6]
  AC50: 50 µM (active)
[7]
  outcome: inactive
[8]
  AC50: 50 µM (active)
[9]
  outcome: inactive
[10]
  outcome: inactive
[11]
  AC50: 50 µM (active)
[12]
  AC50: 85.5 µM (active)
[13]
  AC50: 79.1 µM (active)
TIMP1, TIMP1 (gene 7076)
  outcome: inactive
[14]
  outcome: inactive

## c1ccc2occc2c1
[1]
  outcome: inactive
MYC, MYC (gene 4609)
  outcome: inactive
[2]
  outcome: inactive
[3]
  outcome: inactive
[15]
  outcome: inactive
[4]
  outcome: inactive
[5]
  outcome: inactive
[16]
  outcome: inactive
[6]
  outcome: inactive
[7]
  outcome: inactive
[9]
  outcome: inactive
[10]
  outcome: inactive
[11]
  outcome: inactive
[12]
  outcome: inactive
[13]
  outcome: inactive
[17]
  outcome: inactive
TIMP1, TIMP1 (gene 7076)
  outcome: inactive
[14]
  outcome: inactive

## CC(C)OC(=O)C(C)(C)Oc1ccc(C(=O)c2ccc(Cl)cc2)cc1
[1]
  outcome: inactive
MYC, MYC (gene 4609)
  outcome: inactive
[2]
  AC50: 0.0439 µM (active)
[3]
  outcome: inactive
[15]
  outcome: inactive
[4]
  outcome: inactive
[5]
  outcome: inactive
[16]
  outcome: inactive
[6]
  AC50: 16.7 µM (active)
[7]
  outcome: inactive
[9]
  outcome: inactive
[10]
  outcome: inactive
[11]
  outcome: inactive
[12]
  outcome: inactive
[13]
  outcome: inactive
[17]
  outcome: inactive
TIMP1, TIMP1 (gene 7076)
  outcome: inactive
[14]
  outcome: inactive

## Cc1ccc(-c2cc(C(F)(F)F)nn2-c2ccc(S(N)(=O)=O)cc2)cc1
[1]
  outcome: inactive
MYC, MYC (gene 4609)
  AC50: 67.3 µM (active)
[2]
  outcome: inactive
[3]
  AC50: 64.2 µM (active)
[15]
  AC50: 70.2 µM (active)
[4]
  outcome: inactive
[5]
  outcome: inactive
[16]
  AC50: 55.9 µM (active)
[6]
  outcome: inactive
[7]
  outcome: inactive
[9]
  outcome: inactive
[10]
  AC50: 89.2 µM (active)
[11]
  outcome: inactive
[12]
  AC50: 83.6 µM (active)
[13]
  AC50: 73.1 µM (active)
[17]
  AC50: 84.2 µM (active)
TIMP1, TIMP1 (gene 7076)
  AC50: 88 µM (active)
[14]
  AC50: 93.5 µM (active)
